Where a name gives a salt, the structure may show the parent alone. ± gives the standard deviation of the averaged measurements. The whole screen tested about 1,000 compounds, of which about 15 (2%) showed an effect of 50% or more. Many of the other results were omitted from the sample, so strong results are more common in it than they were.

The subject of the test is HFF. Nature of the test: uninfected host cell viability relative to vehicle control; higher = less host cell toxicity. To be noted: 5 µM; 72 h; oxygen 21 %.
With `C[C@@]12C(=O)OC(=O)[C@]1(C)[C@H]1CC[C@@H]2O1` [Cantharidin], the “uninfected host cell viability” value was determined as 19.7 ± 1.6%.

Consider `CC(C)NCC(O)c1ccc(N)c(C#N)c1` (stereo not given) [Cimaterol], for which the “uninfected host cell viability” value came to 84.5 ± 2.1%.

Take `O[C@H]1[C@H](O)[C@@H](O)CN2CC[C@H](O)[C@H]12` [Castanospermine]: the “uninfected host cell viability” value came to 82.95 ± 0.65%.

Regarding `c1ccc(CC(c2ccccc2)N2CCCCC2)cc1` (racemic) [(±)-1-(1,2-Diphenylethyl)piperidine maleate], the “uninfected host cell viability” value is 89.8 ± 6.6%.

For the molecule `O=C1/C(=C/c2ccccc2)C[C@@]2(O)[C@H]3Cc4ccc(O)c5c4[C@@]2(CCN3CC2CC2)[C@H]1O5` [BNTX maleate], the “uninfected host cell viability” value was determined as 22.2 ± 1.1%.

`Oc1ccc2c3c1O[C@H]1c4[nH]c5c(c4C[C@@]4(O)[C@@H](C2)N(CC2CC2)CC[C@]314)C[C@@]1(O)[C@H]2Cc3ccc(O)c4c3[C@@]1(CCN2CC1CC1)[C@H]5O4` [nor-Binaltorphimine dihydrochloride]: the “uninfected host cell viability” value is 85.23 ± 0.22%.

For `NC(=S)N/N=C/c1coc2ccccc2c1=O.[Cl][Cu][Cl]`, the “uninfected host cell viability” value is 98.2 ± 1.8%.

For the molecule `c1ccc2c(c1)[I+]c1ccccc1-2` [Diphenyleneiodonium chloride], the “uninfected host cell viability” value came out at 30.8 ± 3.4%.

`C[C@H]1CCC/C=C/[C@@H]2C[C@H](O)C[C@H]2[C@H](O)/C=C/C(=O)O1` [Brefeldin A]: the “uninfected host cell viability” value stood at 45.4 ± 4%.

Take `Oc1ccc2c3c1O[C@H]1c4[nH]c5ccccc5c4C[C@@]4(O)[C@@H](C2)N(CC2CC2)CC[C@]314` [Naltrindole hydrochloride]: the “uninfected host cell viability” value amounted to 81.09 ± 0.49%.

Turning to `CC(C)C[C@@H](N)C1(c2ccc(Cl)cc2)CCC1`, the “uninfected host cell viability” value worked out at 91.72 ± 0.29%.

Consider `O=C1NC(=O)c2c1c1c3ccccc3[nH]c1c1[nH]c3ccccc3c21` [Arcyriaflavin A], for which the “uninfected host cell viability” value stood at 83.56 ± 0.33%.

Turning to `Cc1[nH]c2ccc(Cl)cc2c1C1=CCNCC1`, the “uninfected host cell viability” value turned out to be 75.1 ± 2%.

As for `COC1(C[S@+]([O-])c2ccccc2)CCN(CCc2c[nH]c3ccc(F)cc23)CC1`, the “uninfected host cell viability” value amounted to 80.8 ± 2.7%.

As for `NC1(c2ccccc2Cl)CCCCC1=O` (stereo not given) [Norketamine hydrochloride], the “uninfected host cell viability” value turned out to be 97.41 ± 0.47%.

`NCCc1c[nH]c2ccc(C(N)=O)cc12` [5-Carboxamidotryptamine maleate]: the “uninfected host cell viability” value was 91.33 ± 0.078%.

Regarding `C[C@@H](N)Cc1cnc[nH]1` [(R)-(-)- α-Methylhistamine dihydrobromide], the “uninfected host cell viability” value came out at 89.841 ± 0.031%.

As for `CCOC(=O)c1ncc2[nH]c3ccc(OCc4ccccc4)cc3c2c1COC`, the “uninfected host cell viability” value was determined as 103 ± 4.4%.

For the molecule `CCN(CC)CCO[C@H]1CC[C@@]2(C)C(=CC[C@@H]3[C@@H]2CC[C@]2(C)C(=O)CC[C@@H]32)C1`, the “uninfected host cell viability” value was determined as 104 ± 3.5%.

In the case of `N#Cc1ccc(N2CCN(C(=O)COc3ccc4[nH]cc(CCN)c4c3)CC2)cc1` [Donitriptan hydrochloride], the “uninfected host cell viability” value was 98.31 ± 0.13%.

Take `O=[N+]([O-])c1cc(O)c(O)c([N+](=O)[O-])c1`: the “uninfected host cell viability” value is 95.7 ± 4.9%.

With `O=C1NC(=O)c2c1c1c3ccccc3n3c1c1c2c2ccccc2n1[C@H]1CC[C@@H]3O1`, the “uninfected host cell viability” value turned out to be 39.2 ± 11%.

Turning to `CC(=O)[C@H]1CC[C@H]2[C@@H]3CC[C@H]4C[C@](C)(O)CC[C@]4(C)[C@H]3CC[C@]12C` [Ganaxolone], the “uninfected host cell viability” value was 95 ± 1.5%.

On to `CN1Cc2ccccc2[C@@H]2c3cccc4[nH]cc(c34)C[C@H]21`, for which the “uninfected host cell viability” value came out at 86.3 ± 3.7%.

For the molecule `N[C@H](C(=O)O)c1cc(O)no1` [Ibotenic acid], the “uninfected host cell viability” value was 85 ± 3.7%.

The record behind these values is the supplement of paper PMC4894684.
